# Assay results taken from PMC4336329 (PLoS ONE, 2015).
# In all, about 310,000 compounds went through this assay and about 2,200 (0.71%) showed an effect of 50% or more. The effect is printed as a negative number. Many of the other results were omitted from the sample, so strong results are more common in it than they were.
# Biological target: human ether-à-go-go-related gene (hERG) potassium channel (human, UniProt Q12809)
# Test: primary screen, population patch clamp on CHO cells stably expressing hERG; higher = less effect of the substance
# Protocol: Briefly, Chinese hamster ovary (CHO) cells stably expressing the hERG channel were dislodged from tissue culture flasks and dispensed into PPC plates. […] During the recording, background leak currents were estimated by a 100 ms step to -80 mV from an initial holding potential of -70 mV and subtracted from the subsequent current measurement. The campaign was conducted in two phases using slight differences in recording protocol. In the first phase, the initial voltage pulse used a 100 ms step to -30 mV from a holding potential of -70 mV, a 2 s conditioning step to +25 mV, and a 2 s test step to -30 mV. During the second phase of the screen, the potential during the conditioning step was raised to +45 mV. In both phases of the campaign, a secondary voltage pulse was applied using the same parameters as the second phase initial pulse. The initial and secondary pulses were applied in the absence of compound, and upon application of 1 μM and 10 μM test concentrations. Small molecule effects on hERG current density were quantified by […].
# Sequence of human ether-à-go-go-related gene (hERG) potassium channel (Q12809 whole entry, looked up): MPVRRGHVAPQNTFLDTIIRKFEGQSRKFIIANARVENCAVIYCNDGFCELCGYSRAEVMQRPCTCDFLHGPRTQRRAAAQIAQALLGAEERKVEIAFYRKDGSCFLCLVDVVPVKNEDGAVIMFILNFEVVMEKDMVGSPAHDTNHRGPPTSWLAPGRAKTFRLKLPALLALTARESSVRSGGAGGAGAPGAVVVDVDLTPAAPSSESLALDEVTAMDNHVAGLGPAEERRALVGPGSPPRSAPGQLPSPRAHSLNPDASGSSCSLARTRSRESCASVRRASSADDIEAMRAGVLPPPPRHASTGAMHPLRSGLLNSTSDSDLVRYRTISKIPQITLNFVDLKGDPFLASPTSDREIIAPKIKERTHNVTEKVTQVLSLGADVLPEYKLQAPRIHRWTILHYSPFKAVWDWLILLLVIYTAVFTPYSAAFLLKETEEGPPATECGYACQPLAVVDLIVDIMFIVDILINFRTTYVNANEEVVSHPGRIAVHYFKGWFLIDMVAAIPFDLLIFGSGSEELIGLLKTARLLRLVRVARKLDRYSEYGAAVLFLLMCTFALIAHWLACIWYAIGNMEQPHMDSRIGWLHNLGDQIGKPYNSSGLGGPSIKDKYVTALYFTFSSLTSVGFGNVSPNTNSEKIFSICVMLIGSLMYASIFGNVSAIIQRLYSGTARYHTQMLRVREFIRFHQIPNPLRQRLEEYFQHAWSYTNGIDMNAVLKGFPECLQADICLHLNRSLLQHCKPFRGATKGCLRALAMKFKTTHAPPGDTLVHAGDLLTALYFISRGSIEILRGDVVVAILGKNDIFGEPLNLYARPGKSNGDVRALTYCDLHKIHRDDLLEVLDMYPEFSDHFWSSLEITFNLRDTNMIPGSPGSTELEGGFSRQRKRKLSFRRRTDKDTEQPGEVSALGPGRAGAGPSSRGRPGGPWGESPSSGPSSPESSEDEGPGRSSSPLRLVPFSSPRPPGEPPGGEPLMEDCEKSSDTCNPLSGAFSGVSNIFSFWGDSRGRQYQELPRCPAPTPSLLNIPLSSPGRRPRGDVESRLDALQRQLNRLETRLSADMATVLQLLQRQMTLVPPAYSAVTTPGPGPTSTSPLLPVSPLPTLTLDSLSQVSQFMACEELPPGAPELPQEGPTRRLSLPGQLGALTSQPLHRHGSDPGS
row,Compound,"hERG current change (%, negative = inhibition) at 1uM [%]"
1,CSc1cccc(NC(=S)NCCCN2CCN(c3ccc(F)cc3)CC2)c1,-3.39
2,Cc1cc(C)n2c(SCC(=O)NC3CCCC(C)C3C)nnc2n1 (stereo not drawn),12.4
3,Cc1cc(=O)n2c(n1)OC(CO)C2 (stereo not drawn),12.1
4,COC(=O)COC(=O)c1ccc(O)cc1,-12.9
5,CCOC(=O)C1(C)NC(c2ccccc2F)C2C(=O)N(c3cccc(C(C)=O)c3)C(=O)C21 (stereo not drawn),15.4
6,Cc1ccc(CN2C3CCCC2CC(NC(=S)NCc2ccccc2)C3)cc1 (stereo not drawn),-54.4
7,Cc1cc(C)nc(-n2ncc3c2CC(C)CC3=O)n1 (stereo not drawn),11.4
8,COc1ccc(CC2(CO)CCN(Cc3cccn3-c3ccccn3)CC2)cc1,-84.2
9,CC[n+]1c(/C=C/C=C/N(C(C)=O)c2ccccc2)sc2cc(OC)ccc21.[I-],7.77
10,Cc1ccc(C(=O)NCCN2C3=NC[C@H](Cc4ccc(O)cc4)N3C[C@H]2Cc2ccc(O)cc2)cc1Br,-9.94
11,COc1ccc2occ(C(=O)c3coc4ccc(O)c(CN(C)C)c34)c2c1.Cl,-29.5
12,Fc1ccc(-c2nc3c(-c4ccc(F)cc4)cnn3cc2CCN2CCOCC2)cc1,-3.19
13,CC(C)[C@H](NC(=O)N1CC(=O)Nc2ccccc21)C(=O)Nc1nccs1,24.4
14,COc1ccc2[nH]c(CN3CCN(CC(C)C)C(CCO)C3)c(C)c2c1 (stereo not drawn),5.18
15,Cc1ccc(NCc2nnc(SCC(=O)NCc3ccco3)n2CC2CCCO2)cc1Cl (stereo not drawn),-5.15
16,CC(=O)N1CCN(C(=O)c2ccc(-c3cccc(C(F)(F)F)c3)o2)CC1,-19.2
17,CN1C[C@@H]2C[C@@H](c3cccn3-c3nccs3)N3CCC[C@@]23C1=O,1.26

row,Compound,"hERG current change (%, negative = inhibition) at 1uM [%]"
1,CCN(CC(=O)NCc1ccc(Cl)cc1)C(=O)c1ccc2cc(OC)ccc2c1,7.72
2,O=C(O)c1cn(Cc2ccccc2)c2ccccc2c1=O,-43.6
3,O=C(CSc1nc2c(sc3ccccc32)c(=O)n1CCCN1CCCC1)NCc1ccco1,-70.1
4,Cn1c(=O)[nH]c(=O)c2c1nc(SCCN1CCCCC1)n2Cc1ccccc1,-81.6
5,CCN(CC)CCOc1nnc(-c2ccc(C)cc2)c2ccccc12,-58.4
6,O=C(NCc1cccnc1)/C(=C/c1ccccc1)NC(=O)c1ccccc1,-23.3
7,O=C(CN1C(=O)CCC1=O)Nc1nc(-c2nc3ccccc3s2)cs1,-4.37
8,O=C(c1ccc(OC2CCN(C/C=C/c3ccc(F)cc3)CC2)cc1)N1CCCCC1,-19.2
9,CCCCCn1c(NC(=O)c2ccco2)c(C(=O)OCC)c2nc3ccccc3nc21,-73.9
10,CC(=O)C1=C(NC(=O)c2ccc(F)cc2)CC2C1C2(C)C (stereo not drawn),9.7
11,COC(=O)c1cn(NC(=O)C2CCCO2)c(=O)c2ccccc12 (stereo not drawn),14.6
12,CCOC(=O)c1cnc2ccc(OCC)cc2c1NCc1cccnc1.Cl,-75.3
13,CCC(NS(=O)(=O)c1ccc(C)cc1)C(=O)Nc1ccc(NC(C)=O)cc1 (stereo not drawn),-1.54
14,Cn1c(=O)[nH]c(=O)c2c1nc(SCCN1CCOCC1)n2CCCc1ccccc1,-6.15
15,Cc1cn(COC/C=C/c2ccccc2)c(=O)[nH]c1=O,7.16
16,Cc1ccccc1OCC(O)CN1CCN(c2ccc(Cl)cc2)CC1 (stereo not drawn),-58.2
